# Data reported in publication PMC7862700, “An all-to-all approach to the identification of sequence-specific readers for epigenetic DNA modifications on cytosine”.
# Legend:
# Test in all cases: DAPPL (digital affinity profiling via proximity ligation, sequencing); 10 mM Tris-HCl pH 7.5, 50 mM NaCl, 1 mM DTT, 4% glycerol, room temperature, 30 min; GST-TFs on glutathione beads, 16-mer random dsDNA library, 0.1% formaldehyde crosslink after washing; high values mean tight binding
# FLI1 = biological target: T1, FLI1 (Homo sapiens, UniProt Q01543 1-452); settings: protein: recombinant; tags: N-terminal GST; dsDNA, one strand shown
# T1 sequence: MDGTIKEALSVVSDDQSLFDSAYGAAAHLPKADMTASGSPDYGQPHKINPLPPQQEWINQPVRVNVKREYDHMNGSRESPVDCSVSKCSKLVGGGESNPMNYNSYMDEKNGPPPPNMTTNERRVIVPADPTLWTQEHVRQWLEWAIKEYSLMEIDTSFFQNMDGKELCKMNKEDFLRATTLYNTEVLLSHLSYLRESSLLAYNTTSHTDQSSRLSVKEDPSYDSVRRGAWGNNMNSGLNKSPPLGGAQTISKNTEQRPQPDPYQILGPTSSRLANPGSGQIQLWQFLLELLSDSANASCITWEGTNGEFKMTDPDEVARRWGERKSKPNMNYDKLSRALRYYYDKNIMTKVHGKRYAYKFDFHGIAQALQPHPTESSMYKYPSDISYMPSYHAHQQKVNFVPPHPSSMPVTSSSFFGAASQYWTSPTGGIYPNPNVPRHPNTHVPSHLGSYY
# Procedure, shortened: (§1)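 Binding signal is given per hexamer as its read frequency for a factor divided by its frequency in the tag-only sample. GST-fused human transcription factors were expressed in yeast, captured on glutathione beads, barcoded with DNA and pooled with that sample, then incubated with 200 nmole of a 16-mer random double-stranded DNA library in Tris/NaCl/DTT/glycerol buffer for 30 min at room temperature. The pools were then washed, crosslinked, proximity-ligated, amplified by PCR and sequenced on an Illumina NextSeq500.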
# ELK1 = biological target: T2, ELK1 (Homo sapiens, UniProt P19419 1-428); settings: protein: recombinant; tags: N-terminal GST; dsDNA, one strand shown
# T2 sequence: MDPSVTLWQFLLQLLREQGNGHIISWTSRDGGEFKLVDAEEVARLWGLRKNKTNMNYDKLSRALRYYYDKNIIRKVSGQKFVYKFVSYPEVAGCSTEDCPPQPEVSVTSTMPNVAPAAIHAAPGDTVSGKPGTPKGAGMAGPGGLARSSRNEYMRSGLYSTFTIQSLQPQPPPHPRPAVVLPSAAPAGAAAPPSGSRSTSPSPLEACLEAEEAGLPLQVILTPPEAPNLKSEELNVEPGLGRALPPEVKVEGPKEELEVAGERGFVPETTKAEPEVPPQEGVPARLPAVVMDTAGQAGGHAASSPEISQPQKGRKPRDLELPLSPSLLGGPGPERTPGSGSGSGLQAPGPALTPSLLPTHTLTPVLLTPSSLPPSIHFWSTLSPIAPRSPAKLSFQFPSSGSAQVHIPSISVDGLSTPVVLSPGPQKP
# Procedure, shortened: as §1
# GABPA = biological target: T3, GABPA (Homo sapiens, UniProt Q06546 1-454); settings: protein: recombinant; tags: N-terminal GST; dsDNA, one strand shown
# T3 sequence: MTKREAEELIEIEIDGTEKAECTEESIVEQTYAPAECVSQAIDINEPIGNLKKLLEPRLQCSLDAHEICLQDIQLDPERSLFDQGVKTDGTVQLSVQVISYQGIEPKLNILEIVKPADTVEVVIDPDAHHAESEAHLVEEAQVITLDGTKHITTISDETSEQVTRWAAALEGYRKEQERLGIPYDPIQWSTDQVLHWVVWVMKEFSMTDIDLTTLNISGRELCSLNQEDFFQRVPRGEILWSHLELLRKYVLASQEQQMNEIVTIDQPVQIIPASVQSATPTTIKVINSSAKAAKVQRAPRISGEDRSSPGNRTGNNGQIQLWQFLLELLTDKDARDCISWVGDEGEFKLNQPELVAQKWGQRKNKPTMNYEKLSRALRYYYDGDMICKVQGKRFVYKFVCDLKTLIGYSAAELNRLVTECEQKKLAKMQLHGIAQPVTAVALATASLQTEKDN
# Procedure, shortened: as §1
# ERG = biological target: T4, ERG (Homo sapiens, UniProt P11308 1-479); settings: protein: recombinant; tags: N-terminal GST; dsDNA, one strand shown
# T4 sequence: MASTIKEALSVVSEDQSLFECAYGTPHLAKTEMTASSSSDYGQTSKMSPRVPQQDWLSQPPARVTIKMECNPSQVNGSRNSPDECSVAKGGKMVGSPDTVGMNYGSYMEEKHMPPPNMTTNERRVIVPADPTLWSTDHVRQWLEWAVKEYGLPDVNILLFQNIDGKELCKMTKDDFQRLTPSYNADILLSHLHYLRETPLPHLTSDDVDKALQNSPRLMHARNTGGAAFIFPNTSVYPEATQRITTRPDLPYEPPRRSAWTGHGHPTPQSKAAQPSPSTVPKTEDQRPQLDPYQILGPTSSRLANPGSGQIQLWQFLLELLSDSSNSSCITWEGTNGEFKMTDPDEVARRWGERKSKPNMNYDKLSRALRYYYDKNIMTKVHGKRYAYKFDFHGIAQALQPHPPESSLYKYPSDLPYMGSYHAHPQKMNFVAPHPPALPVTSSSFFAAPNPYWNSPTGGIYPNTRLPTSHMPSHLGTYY
# Procedure, shortened: as §1
# ELF1 = ELF1 (Homo sapiens, UniProt P32519 1-619); settings: protein: recombinant; tags: N-terminal GST; dsDNA, one strand shown
# Sequence of ELF1 (P32519 whole entry): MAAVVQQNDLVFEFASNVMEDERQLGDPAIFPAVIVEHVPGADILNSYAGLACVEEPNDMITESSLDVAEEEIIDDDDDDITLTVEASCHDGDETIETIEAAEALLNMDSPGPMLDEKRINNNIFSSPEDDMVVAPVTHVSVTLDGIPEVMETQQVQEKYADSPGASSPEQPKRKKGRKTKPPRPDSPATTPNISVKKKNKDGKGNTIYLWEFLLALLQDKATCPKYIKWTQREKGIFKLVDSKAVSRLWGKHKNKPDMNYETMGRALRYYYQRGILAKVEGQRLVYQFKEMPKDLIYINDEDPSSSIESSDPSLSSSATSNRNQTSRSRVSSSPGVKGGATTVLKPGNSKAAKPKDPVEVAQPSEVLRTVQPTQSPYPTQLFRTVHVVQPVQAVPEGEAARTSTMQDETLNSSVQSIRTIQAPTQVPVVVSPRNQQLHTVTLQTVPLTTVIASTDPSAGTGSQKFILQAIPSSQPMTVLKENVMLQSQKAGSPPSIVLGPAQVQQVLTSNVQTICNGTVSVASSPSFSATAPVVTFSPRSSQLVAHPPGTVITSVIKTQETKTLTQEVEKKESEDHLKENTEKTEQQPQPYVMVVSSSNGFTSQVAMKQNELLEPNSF
# Procedure, shortened: as §1
# EHF = biological target: T5, EHF (Homo sapiens, UniProt Q9NZC4 1-300); settings: protein: recombinant; tags: N-terminal GST; dsDNA, one strand shown
# T5 sequence: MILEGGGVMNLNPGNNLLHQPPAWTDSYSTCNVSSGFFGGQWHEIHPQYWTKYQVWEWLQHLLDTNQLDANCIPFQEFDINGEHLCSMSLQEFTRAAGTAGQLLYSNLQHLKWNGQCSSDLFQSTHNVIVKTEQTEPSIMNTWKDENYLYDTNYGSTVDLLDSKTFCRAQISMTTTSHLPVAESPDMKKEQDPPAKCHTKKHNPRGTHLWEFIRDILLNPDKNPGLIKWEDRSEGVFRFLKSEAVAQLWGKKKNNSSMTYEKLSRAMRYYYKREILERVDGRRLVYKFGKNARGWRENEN
# Procedure, shortened: as §1
# SPI1 = SPI1 (Homo sapiens, UniProt P17947 1-270); settings: protein: recombinant; tags: N-terminal GST; dsDNA, one strand shown
# Procedure, shortened: as §1
# SPIB = SPIB (Homo sapiens, UniProt Q01892 1-262); settings: protein: recombinant; tags: N-terminal GST; dsDNA, one strand shown
# Sequence of SPIB (Q01892 whole entry): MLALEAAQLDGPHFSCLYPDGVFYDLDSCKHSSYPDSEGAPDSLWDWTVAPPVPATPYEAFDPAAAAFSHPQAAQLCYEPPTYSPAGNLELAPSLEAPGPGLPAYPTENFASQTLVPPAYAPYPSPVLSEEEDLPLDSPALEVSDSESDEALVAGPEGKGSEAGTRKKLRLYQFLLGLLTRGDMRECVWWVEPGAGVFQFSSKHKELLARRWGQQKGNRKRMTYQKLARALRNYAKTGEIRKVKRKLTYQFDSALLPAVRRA
# Procedure, shortened: as §1
# ELK3 = biological target: T6, ELK3 (Homo sapiens, UniProt P41970 1-407); settings: protein: recombinant; tags: N-terminal GST; dsDNA, one strand shown
# T6 sequence: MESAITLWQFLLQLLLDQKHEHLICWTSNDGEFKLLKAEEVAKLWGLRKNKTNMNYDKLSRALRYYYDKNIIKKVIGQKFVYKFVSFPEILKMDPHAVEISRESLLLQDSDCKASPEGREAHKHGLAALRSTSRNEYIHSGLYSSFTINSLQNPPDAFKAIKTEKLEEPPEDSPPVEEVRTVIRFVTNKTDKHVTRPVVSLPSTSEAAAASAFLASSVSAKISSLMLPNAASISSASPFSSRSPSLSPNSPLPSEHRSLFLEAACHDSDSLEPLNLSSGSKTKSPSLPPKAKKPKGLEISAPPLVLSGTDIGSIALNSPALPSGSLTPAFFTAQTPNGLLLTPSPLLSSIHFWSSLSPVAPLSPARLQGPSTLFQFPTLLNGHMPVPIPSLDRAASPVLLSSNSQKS
# Procedure, shortened: as §1
# FEV = biological target: T7, FEV (Homo sapiens, UniProt Q99581 1-238); settings: protein: recombinant; tags: N-terminal GST; dsDNA, one strand shown
# T7 sequence: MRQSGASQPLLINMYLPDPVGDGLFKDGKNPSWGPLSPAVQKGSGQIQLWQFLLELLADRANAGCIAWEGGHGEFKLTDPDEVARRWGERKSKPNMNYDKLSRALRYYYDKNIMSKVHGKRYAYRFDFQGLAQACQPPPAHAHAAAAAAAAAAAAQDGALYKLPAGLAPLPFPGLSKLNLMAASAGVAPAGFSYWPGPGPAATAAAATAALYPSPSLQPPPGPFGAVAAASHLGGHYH
# Procedure, shortened: as §1
# ETV5 = ETV5 (Homo sapiens, UniProt P41161 1-510); settings: protein: recombinant; tags: N-terminal GST; dsDNA, one strand shown
# Sequence of ETV5 (P41161 whole entry): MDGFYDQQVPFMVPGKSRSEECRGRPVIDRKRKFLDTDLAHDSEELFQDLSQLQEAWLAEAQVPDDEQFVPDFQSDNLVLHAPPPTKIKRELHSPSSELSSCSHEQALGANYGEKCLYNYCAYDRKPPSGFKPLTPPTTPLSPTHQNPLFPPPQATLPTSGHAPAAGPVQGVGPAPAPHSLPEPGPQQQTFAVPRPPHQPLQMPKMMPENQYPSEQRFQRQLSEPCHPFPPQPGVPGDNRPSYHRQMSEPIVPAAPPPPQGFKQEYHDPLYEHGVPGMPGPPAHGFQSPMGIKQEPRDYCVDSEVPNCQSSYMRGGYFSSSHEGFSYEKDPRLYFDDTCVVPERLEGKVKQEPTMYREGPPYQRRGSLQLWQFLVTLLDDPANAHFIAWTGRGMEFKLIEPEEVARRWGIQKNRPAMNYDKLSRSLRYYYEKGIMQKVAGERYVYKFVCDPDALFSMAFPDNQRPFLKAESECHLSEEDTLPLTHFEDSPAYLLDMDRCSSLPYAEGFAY
# Procedure, shortened: as §1
# HSF1 = HSF1 (Homo sapiens, UniProt Q00613 1-529); settings: protein: recombinant; tags: N-terminal GST; chain copies: 3; dsDNA, one strand shown
# Sequence of HSF1 (Q00613 whole entry): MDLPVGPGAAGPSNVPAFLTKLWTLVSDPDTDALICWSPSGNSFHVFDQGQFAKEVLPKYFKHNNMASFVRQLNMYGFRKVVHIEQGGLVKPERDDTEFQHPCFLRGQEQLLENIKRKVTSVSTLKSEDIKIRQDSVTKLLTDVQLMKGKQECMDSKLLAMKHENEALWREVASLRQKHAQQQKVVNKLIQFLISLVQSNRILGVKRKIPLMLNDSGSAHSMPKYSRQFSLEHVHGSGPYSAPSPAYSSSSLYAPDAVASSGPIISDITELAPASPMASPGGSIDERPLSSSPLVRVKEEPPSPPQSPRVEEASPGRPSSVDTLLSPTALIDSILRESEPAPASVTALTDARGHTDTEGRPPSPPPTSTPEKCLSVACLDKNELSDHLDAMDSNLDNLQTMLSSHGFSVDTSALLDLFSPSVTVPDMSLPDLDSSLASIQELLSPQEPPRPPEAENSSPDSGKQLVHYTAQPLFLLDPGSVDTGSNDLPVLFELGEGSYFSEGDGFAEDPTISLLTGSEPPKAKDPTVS
# Procedure, shortened: as §1
# SPIC = biological target: T8, SPIC (Homo sapiens, UniProt Q8N5J4 1-248); settings: protein: recombinant; tags: N-terminal GST; dsDNA, one strand shown
# T8 sequence: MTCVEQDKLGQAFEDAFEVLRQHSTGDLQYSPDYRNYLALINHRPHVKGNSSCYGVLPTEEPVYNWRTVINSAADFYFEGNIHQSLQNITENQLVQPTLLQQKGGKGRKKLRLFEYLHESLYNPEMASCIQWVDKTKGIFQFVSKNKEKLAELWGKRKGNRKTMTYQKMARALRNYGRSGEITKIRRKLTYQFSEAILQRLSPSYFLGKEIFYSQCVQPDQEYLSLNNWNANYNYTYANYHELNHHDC
# Procedure, shortened: as §1
# ELF4 = ELF4 (Homo sapiens, UniProt Q99607 1-663); settings: protein: recombinant; tags: N-terminal GST; dsDNA, one strand shown
# Sequence of ELF4 (Q99607 whole entry): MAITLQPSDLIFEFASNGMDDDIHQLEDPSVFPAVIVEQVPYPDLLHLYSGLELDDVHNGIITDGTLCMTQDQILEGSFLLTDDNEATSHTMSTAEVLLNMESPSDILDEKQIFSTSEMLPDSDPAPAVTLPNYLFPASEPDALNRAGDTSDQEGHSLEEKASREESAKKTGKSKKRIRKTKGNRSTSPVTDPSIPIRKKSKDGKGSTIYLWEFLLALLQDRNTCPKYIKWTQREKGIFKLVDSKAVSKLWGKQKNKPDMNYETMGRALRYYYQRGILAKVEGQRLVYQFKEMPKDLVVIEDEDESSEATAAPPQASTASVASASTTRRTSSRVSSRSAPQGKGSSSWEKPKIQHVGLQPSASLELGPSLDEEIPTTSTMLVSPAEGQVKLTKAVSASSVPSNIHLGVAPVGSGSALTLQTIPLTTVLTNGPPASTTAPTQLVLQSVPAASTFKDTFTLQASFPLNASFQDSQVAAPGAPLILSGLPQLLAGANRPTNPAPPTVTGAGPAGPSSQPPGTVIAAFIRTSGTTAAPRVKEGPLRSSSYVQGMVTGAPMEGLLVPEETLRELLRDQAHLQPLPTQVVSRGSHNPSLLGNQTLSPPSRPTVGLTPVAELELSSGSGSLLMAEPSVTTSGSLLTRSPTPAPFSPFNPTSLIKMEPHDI
# Procedure, shortened: as §1
# ELK4 = biological target: T9, ELK4 (Homo sapiens, UniProt P28324-2 1-405); settings: protein: recombinant; tags: N-terminal GST; dsDNA, one strand shown
# T9 sequence: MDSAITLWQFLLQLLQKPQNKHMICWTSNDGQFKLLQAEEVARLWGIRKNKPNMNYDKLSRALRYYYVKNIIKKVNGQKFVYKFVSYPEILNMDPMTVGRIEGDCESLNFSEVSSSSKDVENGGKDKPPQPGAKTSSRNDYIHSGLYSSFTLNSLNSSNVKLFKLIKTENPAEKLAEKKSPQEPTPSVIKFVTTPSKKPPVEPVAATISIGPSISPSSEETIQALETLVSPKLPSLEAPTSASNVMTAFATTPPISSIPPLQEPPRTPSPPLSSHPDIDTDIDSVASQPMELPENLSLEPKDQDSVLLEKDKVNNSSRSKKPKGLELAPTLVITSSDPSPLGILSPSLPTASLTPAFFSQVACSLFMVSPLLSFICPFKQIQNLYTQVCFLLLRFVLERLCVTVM
# Procedure, shortened: as §1
# ETV2 = biological target: T10, ETV2 (Homo sapiens, UniProt O00321 1-342); settings: protein: recombinant; tags: N-terminal GST; dsDNA, one strand shown
# T10 sequence: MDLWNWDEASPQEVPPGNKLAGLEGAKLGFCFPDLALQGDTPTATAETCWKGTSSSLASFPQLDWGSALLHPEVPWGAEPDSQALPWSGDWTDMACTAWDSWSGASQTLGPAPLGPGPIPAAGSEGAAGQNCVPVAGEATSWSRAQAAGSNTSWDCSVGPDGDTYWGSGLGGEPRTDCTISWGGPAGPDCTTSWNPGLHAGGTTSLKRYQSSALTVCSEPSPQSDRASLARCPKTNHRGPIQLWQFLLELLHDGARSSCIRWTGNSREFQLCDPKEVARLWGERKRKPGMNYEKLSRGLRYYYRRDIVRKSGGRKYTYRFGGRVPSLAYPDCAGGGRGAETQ
# Procedure, shortened: as §1
# ELF3 = biological target: T11, ELF3 (Homo sapiens, UniProt P78545 1-371); settings: protein: recombinant; tags: N-terminal GST; dsDNA, one strand shown
# T11 sequence: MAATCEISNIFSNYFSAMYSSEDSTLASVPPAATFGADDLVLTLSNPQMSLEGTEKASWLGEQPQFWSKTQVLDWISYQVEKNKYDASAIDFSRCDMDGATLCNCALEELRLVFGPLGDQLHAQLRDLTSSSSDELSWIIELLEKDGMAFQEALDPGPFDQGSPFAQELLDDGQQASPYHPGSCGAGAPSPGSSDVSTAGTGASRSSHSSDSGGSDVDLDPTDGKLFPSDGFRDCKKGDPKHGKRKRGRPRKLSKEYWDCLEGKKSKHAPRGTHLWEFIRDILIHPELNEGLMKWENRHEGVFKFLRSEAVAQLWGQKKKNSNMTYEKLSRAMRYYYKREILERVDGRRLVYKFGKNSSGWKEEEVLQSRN
# Procedure, shortened: as §1
# CRX = CRX (Homo sapiens, UniProt O43186 1-299); settings: protein: recombinant; tags: N-terminal GST; dsDNA, one strand shown
# Sequence of CRX (O43186 whole entry): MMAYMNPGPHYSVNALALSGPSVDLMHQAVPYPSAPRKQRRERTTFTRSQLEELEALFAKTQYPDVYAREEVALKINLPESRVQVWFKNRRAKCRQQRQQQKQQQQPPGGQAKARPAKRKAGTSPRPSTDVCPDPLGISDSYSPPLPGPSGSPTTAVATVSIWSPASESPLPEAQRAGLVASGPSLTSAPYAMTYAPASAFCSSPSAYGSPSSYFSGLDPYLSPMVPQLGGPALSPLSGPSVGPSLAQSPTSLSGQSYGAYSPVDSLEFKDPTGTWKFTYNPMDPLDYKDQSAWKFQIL
# Procedure, shortened: as §1
# ETV1 = ETV1 (Homo sapiens, UniProt P50549 1-477); settings: protein: recombinant; tags: N-terminal GST; dsDNA, one strand shown
# Sequence of ETV1 (P50549 whole entry): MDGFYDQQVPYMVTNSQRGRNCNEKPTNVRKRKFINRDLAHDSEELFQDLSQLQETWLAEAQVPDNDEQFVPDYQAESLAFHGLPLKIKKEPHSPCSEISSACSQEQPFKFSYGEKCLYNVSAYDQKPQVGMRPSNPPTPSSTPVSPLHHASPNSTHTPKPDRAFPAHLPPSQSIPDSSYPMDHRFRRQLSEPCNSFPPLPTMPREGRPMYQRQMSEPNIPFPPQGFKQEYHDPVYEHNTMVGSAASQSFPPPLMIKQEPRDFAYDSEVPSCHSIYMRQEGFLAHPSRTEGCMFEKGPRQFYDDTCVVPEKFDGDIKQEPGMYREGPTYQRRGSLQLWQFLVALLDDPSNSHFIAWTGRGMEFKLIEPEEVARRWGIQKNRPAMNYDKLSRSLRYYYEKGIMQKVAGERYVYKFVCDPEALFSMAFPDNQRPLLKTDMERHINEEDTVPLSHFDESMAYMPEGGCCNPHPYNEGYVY
# Procedure, shortened: as §1
sequence,measurement,setting,value
AACTCT,binding signal,FLI1,"1.32 fold enrichment (6-mer frequency, TF over GST control)"
same,binding signal,ELK1,"1.37 fold enrichment (6-mer frequency, TF over GST control)"
same,binding signal,GABPA,"1.31 fold enrichment (6-mer frequency, TF over GST control)"
same,binding signal,ERG,"1.33 fold enrichment (6-mer frequency, TF over GST control)"
same,binding signal,ELF1,"1.5 fold enrichment (6-mer frequency, TF over GST control)"
same,binding signal,EHF,"1.33 fold enrichment (6-mer frequency, TF over GST control)"
same,binding signal,SPI1,"1.28 fold enrichment (6-mer frequency, TF over GST control)"
same,binding signal,SPIB,"1.28 fold enrichment (6-mer frequency, TF over GST control)"
same,binding signal,ELK3,"1.26 fold enrichment (6-mer frequency, TF over GST control)"
same,binding signal,FEV,"1.31 fold enrichment (6-mer frequency, TF over GST control)"
same,binding signal,ETV5,"1.36 fold enrichment (6-mer frequency, TF over GST control)"
same,binding signal,HSF1,"1.4 fold enrichment (6-mer frequency, TF over GST control)"
same,binding signal,SPIC,"1.6 fold enrichment (6-mer frequency, TF over GST control)"
same,binding signal,ELF4,"1.36 fold enrichment (6-mer frequency, TF over GST control)"
same,binding signal,ELK4,"1.24 fold enrichment (6-mer frequency, TF over GST control)"
same,binding signal,ETV2,"1.24 fold enrichment (6-mer frequency, TF over GST control)"
same,binding signal,ELF3,"1.44 fold enrichment (6-mer frequency, TF over GST control)"
same,binding signal,CRX,"1.37 fold enrichment (6-mer frequency, TF over GST control)"
same,binding signal,ETV1,"1.36 fold enrichment (6-mer frequency, TF over GST control)"
